# Source: PubChem BioAssay (NCATS)
# The source made the active and inactive calls. Where a call stands in place of a potency, no number is given. Calls follow the shape of the dose curve; as a rule, active = well fitted inhibition curve with a large enough effect; inconclusive = small, poorly fitted or top-dose-only effect; inactive = flat fitted curve, though single readings scatter.
# Target: ATP-dependent DNA helicase Q1 (Homo sapiens) (UniProt P46063)
# Test: qHTS Validation Assay for Inhibitors of RecQ-Like Dna Helicase 1 (RECQ1) (AID 2353)
# Conditions: recombinant RECQ1 helicase DNA unwinding assay; series mostly up to 25.6 µM
# From the text: Survival of cells and the faithful propagation of the genome depend on elaborate mechanisms of detecting and repairing DNA damage. Treatment of advanced cancer relies on radiation therapy or chemotherapy, which kill cancer cells by causing extensive DNA damage. It is often found, that cancer cells develop resistance to therapy through enhanced activity of DNA repair functions; this has led to an increased interest in developing drugs that interfere with DNA repair, which could sensitize cancer cells to conventional therapy.
# This validation qHTS assay pertains to human RECQ1, which is important in resolving abnormal DNA structures formed during replication or homologous recombination. Shutting down the expression of RECQ1 leads to chromosomal instability and higher radiation sensitivity in cultured cells.
# The validation assay was a fluorescence quenching based kinetic qHTS for RECQ1 Helicase DNA unwinding. The activity was measured as ATP-dependent separation of a 20-bp DNA duplex extended by 30-nt single-stranded tails (forked duplex). The forked DNA substrate was tagged with rhodamine fluorophore (carboxytetramethyl rhodamine, TAMRA) and BHQ-2 (Black Hole Quencher 2) dark quencher. Strand separation results in an increase in the fluorescence of TAMRA (excitation 525 nm, emission 598 nm). This substrate construct operates in a red-shifted region where very few compound library members have been noted to fluoresce (PubChem AIDs 593 and 594). An additional feature of the assay is the inclusion of 2.5 ug/ml poly (dIdC), to reduce interference by compounds such as DNA intercalators, a major source of false inhibitors.
# Opher Gileadi, Structural Genomics Consortium, University of Oxford
# Screening Center PI: Austin, C.P.
# Screening Center: NIH Chemical Genomics Center [NCGC]
# Three uL of reaction buffer (25 mM Tris-HCl (pH 8.0), 5 mM NaCl, 2 mM MgCl2, 1mM DTT, 0.01% Tween- 20, and 2.5 ug/ml poly(dI-dC), including enzyme (50 nM RECQ1T1), were dispensed into a 1536-well Greiner black assay plate via solenoid-valve based nanoliter dispensers. Compounds (23 nl each in columns 5-48) and control (23 nl each in column 2 as dose-response) were transferred via a Kalypsys pintool equipped with a 1536-pin array. The plates were incubated for 15 min at room temperature, and then 1 ul of substrates (200 nM DNA and 2 mM ATP, final concentrations) was added to start the reaction. The plate was transferred into a ViewLux high-throughput CCD imager where the reaction progress was measured in a discontinuous kinetic mode (two reads spaced 2 hours apart, with intermediate room temperature incubation of the covered assay plate) by using standard red-fluorescence optics (excitation filter 525 nm, emission filter 598 nm). Enzyme-free and vehicle (DMSO) controls were included for signal normalization.
# Potency is read from the fitted curve at half-maximal effect.
# ATP-dependent DNA helicase Q1 (Homo sapiens), sequence (P46063 whole entry, looked up): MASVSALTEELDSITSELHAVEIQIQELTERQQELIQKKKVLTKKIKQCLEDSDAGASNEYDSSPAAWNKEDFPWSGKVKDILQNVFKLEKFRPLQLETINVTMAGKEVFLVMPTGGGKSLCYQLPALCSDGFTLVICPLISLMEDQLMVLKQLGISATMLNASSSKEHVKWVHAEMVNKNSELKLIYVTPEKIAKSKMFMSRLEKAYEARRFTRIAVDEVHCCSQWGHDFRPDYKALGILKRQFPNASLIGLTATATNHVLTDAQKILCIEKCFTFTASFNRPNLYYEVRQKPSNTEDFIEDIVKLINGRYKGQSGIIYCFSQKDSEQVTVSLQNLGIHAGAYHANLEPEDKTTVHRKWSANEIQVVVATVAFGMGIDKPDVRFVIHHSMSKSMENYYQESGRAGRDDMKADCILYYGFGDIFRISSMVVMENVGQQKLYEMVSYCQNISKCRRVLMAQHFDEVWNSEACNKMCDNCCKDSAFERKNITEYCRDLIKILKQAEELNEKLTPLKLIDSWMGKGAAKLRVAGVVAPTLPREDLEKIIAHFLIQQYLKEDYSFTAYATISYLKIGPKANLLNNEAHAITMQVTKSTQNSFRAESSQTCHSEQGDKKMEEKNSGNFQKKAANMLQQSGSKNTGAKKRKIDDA
row,SMILES,Potency
1,O=C(O)/C=C/C(O)c1ccc(Cl)cc1 (stereo not given),inactive
2,NCCCCCCCCCCN,inactive
3,Nc1ccn([C@@H]2O[C@H](CO)[C@@H](O)[C@@H]2O)c(=O)n1,inactive
4,C=C/C(C)=C/[C@@]1(C)SC(=O)C(C)=C1O,8.91 µM (active)
5,Brc1c(Br)c(Br)c2n[nH]nc2c1Br,inactive
6,COc1cccc(OC)c1OCCNCC1COc2ccccc2O1 (stereo not given),inactive
7,Oc1ccccc1O,inactive
8,CN1CCc2cc(NC(=O)Nc3cccnc3)ccc21,inactive
9,CCCCCC(O)c1cccc(OCc2ccc3ccccc3n2)c1 (stereo not given),inactive
10,Cc1ccc(O)c(N=Nc2ccccc2)n1,inactive
11,CNCC[C@H](Oc1ccc(C(F)(F)F)cc1)c1ccccc1,inactive
12,CN(C)c1nc(N)c(C(=O)N=C(N)N)nc1Cl,inactive
13,COc1ccc(/C=C/C(=O)Nc2ccccc2C(=O)O)cc1OC,inactive
14,C[N+](C)(CCCCCC[N+](C)(C)CCCN1C(=O)c2cccc3cccc(c23)C1=O)CCCN1C(=O)c2cccc3cccc(c23)C1=O,inactive
15,O=C(O)c1cc(=O)c2c(Cl)cc(Cl)cc2[nH]1,inactive
16,NC(CCCP(=O)(O)O)C(=O)O (stereo not given),inactive
17,COc1cc2c(CCNC(C)=O)c[nH]c2cc1Cl,inactive
18,CCCCCCCCCCCCCCCCCCNC(=O)OCC(COP(=O)([O-])OCC[n+]1ccsc1)OC (stereo not given),inactive
19,c1cnc2c(c1)ccc1cccnc12,inactive
20,O=C(O)CCCC[C@@H]1CCSS1,inactive

row,SMILES,Potency
1,O=C(O)c1cc(=O)c2ccccc2[nH]1,inactive
2,NO,inactive
3,CC1(C)CCC=[N+]1[O-],inactive
4,CN[C@H](CC(C)C)C(=O)N[C@H]1C(=O)N[C@@H](CC(N)=O)C(=O)N[C@H]2C(=O)N[C@H]3C(=O)N[C@H](C(=O)N[C@H](C(=O)O)c4cc(O)cc(O)c4-c4cc3ccc4O)[C@H](O)c3ccc(c(Cl)c3)Oc3cc2cc(c3O[C@@H]2O[C@H](CO)[C@@H](O)[C@H](O)[C@H]2O[C@H]2C[C@](C)(N)[C@H](O)[C@H](C)O2)Oc2ccc(cc2Cl)[C@H]1O,inactive
5,COC(=O)c1c(C)[nH]c(C)c1C(=O)c1ccccc1Cc1ccccc1,inactive
6,O=C(/C=C/c1ccc(O)c(O)c1)OCCc1ccccc1,inactive
7,CC(=O)SCC[N+](C)(C)C,inactive
8,O=C(O)CNC(=O)C(CS)Cc1ccccc1 (stereo not given),inactive
9,CN1C2CCC1CC(OC(=O)C(O)c1ccccc1)C2 (stereo not given),inactive
10,O=C(O)[C@@H]1C[C@H](C(=O)O)N1,inactive
11,Oc1cc2c(cc1O)CN(C(=S)NCCc1ccc(Cl)cc1)CCC2,inactive
12,CCCCN1CCC(n2c(=O)[nH]c3ccccc32)CC1,inactive
13,NC(=O)C(=O)O,inactive
14,NCCSSCCN,inactive
15,CC(C)NCC(O)COc1cccc2ccccc12 (stereo not given),inactive
16,CCCN(CC1CC1)c1nc(C)nc(Nc2c(Cl)cc(Cl)cc2Cl)c1Cl,inactive
17,N#C/C(=C\c1ccc(O)c(O)c1)C(=O)NCCCc1ccccc1,inactive
18,C[C@@H](CN1CCC(Cc2ccccc2)CC1)[C@@H](O)c1ccc(O)cc1,inactive
19,CC(C)(C)c1ccc(S(=O)(=O)/C=C/C#N)cc1,inactive
20,N#C/C(=C\c1ccc(O)c(O)c1)C(=O)NCc1ccccc1,inactive
